According to ChEMBL document CHEMBL4513216, “Probing the Open Global Health Chemical Diversity Library for Multistage-Active Starting Points for Next-Generation Antimalarials” (ACS Infect Dis, 2020):
Hit rate of the full screen: of about 69,000 compounds, about 8,600 (12%) showed an effect of 50% or more. The full list was thinned out, with strong results kept by preference.

The molecules below were run on Plasmodium berghei (assay: Screen against P. berghei liver stage (PbLuc), transformed with Luciferase, at 10uM). Conditions: tested at 10 uM.
Assay type: functional, HepG2

Row | SMILES | INHIBITION
1 | CCN1C[C@H]2[C@@H](C1)N(S(=O)(=O)c1cccnc1)CC[C@H]2OC | 59.1%
2 | c1cnc(N2CC3(CCN(CC4CCOC4)CC3)c3ccccc32)nc1 (stereo unspecified) | 18.7%
3 | Cc1nccc(-c2cccc(NCC(=O)N3CCCCCCC3)c2)n1 | 18.9%
4 | COC(=O)N1CCC(Nc2ccc(Cl)c(C#N)n2)CC1 | 8.12%
5 | CC(C)(C)C(CCO)NC(=O)Nc1ccccc1 (stereo unspecified) | 43.7%
6 | O=C(c1ccco1)N1CCOCC2(CCN(C3CCOCC3)C2)C1 (stereo unspecified) | 8.69%
7 | Cc1ccc(C(CNC(=O)Nc2cn[nH]c2)N2CCOCC2)o1 (stereo unspecified) | -45.6%
8 | Cn1ccnc1CN1CCC2(CC1)COCCN(S(C)(=O)=O)C2 | 36.5%
9 | CCOc1ncccc1C(=O)N(C)C1CCN(c2ccccn2)CC1 | 15.6%
10 | COc1cccc(CN2CC(O)CN(C(=O)C3CC3)CC2=O)c1OC (stereo unspecified) | -1.23%
11 | Cc1ccc(CN(C)Cc2ncc(C(C)(C)C)o2)o1 | 46.4%
12 | COCCCN(CCOC)Cc1nc2c(cnn2C)c(=O)[nH]1 | 25.1%
13 | CCC(=O)N1CCC(c2nc(O)c3c(n2)CN(C2CCCCC2)CC3)C1 (stereo unspecified) | 38.8%
14 | COc1ncccc1CN1Cc2nccn2CC(CN2CCCC2)C1 (stereo unspecified) | 72%
15 | CC(NCc1cnc(N2CCN(C)CC2)nc1)c1ccc(F)cc1 (stereo unspecified) | 26.5%
16 | CCN1CC2(CC1=O)CN(Cc1ccco1)CCN(C(=O)N(C)C)C2 (stereo unspecified) | 5.14%
17 | CCOCCn1nc(C2CCNCC2)n(Cc2ccccc2)c1=O | 8.51%
18 | Cc1cn(Cc2ccc(F)c(F)c2)nc1N | 70.8%
19 | CS(=O)(=O)N1CCOCC2(CN(Cc3ccc(F)cc3)CCO2)C1 (stereo unspecified) | 57.4%
20 | COCc1noc(-c2ccc(N(C)Cc3cc(C)no3)nc2)n1 | 33.5%
21 | CCn1c(C)cc(C(=O)N2CCC(Nc3ccc(C)nn3)CC2)c1C | 32.9%
22 | CC1CN(c2ncnc3c2cnn3C)CCN1c1nccs1 (stereo unspecified) | 5.91%

Row | SMILES | INHIBITION
23 | CCCn1nc2c(cc1=O)CN(CCCS(N)(=O)=O)CC2 | 47.6%
24 | CO[C@H]1CC[C@H]2[C@H]1OCCN2Cc1ccc(F)cc1 | -40.9%
25 | O=C(NC1CC1)N1CCC2(CC1)C(=O)NCCN2Cc1ccccc1 | 30.9%
26 | O=C(c1cccs1)N1C[C@@H]2OCCN(CC3CCCO3)[C@@H]2C1 (stereo partly specified) | -17.1%
27 | COc1ccccc1OCc1cc(C(=O)NC[C@@H]2CCCN2)n[nH]1 | 82.9%
28 | Cc1nc(N(C)C)ncc1C(=O)N[C@@H]1CCc2ccccc21 | 27.4%
29 | Cc1noc(C(C)N2CCN(Cc3nc(C)c(C)o3)CC2)n1 (stereo unspecified) | -2.143%
30 | CCCc1ccc(CN2CCC3(CCC(=O)N(C(C)C(=O)O)C3)CC2)o1 (stereo unspecified) | 1.74%
31 | O=C(Cc1ccccc1)N1CCC2(CC1)CC(Nc1cnccn1)CO2 (stereo unspecified) | 31.5%
32 | CC(=O)N(CCc1nc(-c2cc(C(N)=O)oc2C)cs1)C(C)C | 74%
33 | CNC(=O)CCNC(=O)Nc1cccc(Cl)c1SC(F)F | 60.3%
34 | CSCCCN1C[C@H](NC(=O)c2ccc(CO)cc2)[C@@H](C2CC2)C1 | 0.72%
35 | CN(Cc1ccccn1)C1COC2(CCN(Cc3cccnc3)CC2)C1 (stereo unspecified) | 38.1%
36 | CCc1n[nH]c(C2CN(C(=O)c3cc4c(s3)CCC4)CCO2)n1 (stereo unspecified) | -7.31%
37 | CCN1CCC(CC(=O)N(C)C(C)c2cncs2)CC1 (stereo unspecified) | 0.825%
38 | Cn1ncc2c1CCCN(C(=O)C1CCC1)C2 | 10.855%
39 | Cn1cc(CN2CCCC3(CCN(Cc4ccncc4)C3=O)C2)cn1 (stereo unspecified) | 43.1%
40 | CS(=O)(=O)N1CCCC1c1cccc(Cc2ccccc2F)n1 (stereo unspecified) | -51.4%
41 | c1ccc2nc(N3CCCCC3)c(NCc3nnc4n3CCC4)nc2c1 | 0.897%
42 | CCC(CC)C(=O)N1CCN(Cc2cc(-c3ccncc3)nn2C)CC1 | -8.12%
43 | c1ccc(-c2nc(CNCC3CCCN3c3cccnn3)co2)cc1 (stereo unspecified) | -17.7%
44 | Cc1cccc(N(CCC(N)=O)C(=O)c2cc(-n3cccn3)ccn2)c1 | 8.92%

Row | SMILES | INHIBITION
45 | COc1ccc(Cl)cc1CS(=O)(=O)Cc1nc(C)no1 | 60.4%
46 | Cc1nc(C)n(CC2CCCN(Cc3cccc(F)c3F)C2)n1 (stereo unspecified) | 31.2%
47 | CCN1CCCC(CNC(=O)C2(c3cc(C)cc(C)c3)CCC2)C1 (stereo unspecified) | 51.1%
48 | COc1ccc2ccccc2c1CNCC1CCS(=O)(=O)C1 (stereo unspecified) | 46.4%
49 | COCC(=O)N1C[C@H]2CNC[C@@]2(C(=O)NCc2cccc3[nH]ccc23)C1 | 13.1%
50 | Cc1nc(N2CCOCC2)nc2c1CCN(c1nccs1)CC2 | 37.8%
51 | CCc1nc(CN2CCN(C(C)c3nc(C4CC4)no3)CC2)no1 (stereo unspecified) | -23.9%
52 | O=C(CC1CC1)N1CCC2(CC1)CN(c1cccnc1)C(=O)CO2 | 30.3%
53 | CCOc1ccccc1OC1CCN(C(=O)c2c[nH]nn2)CC1 | 33.8%
54 | CCc1cc(=O)[nH]c(-c2ccc(NCCC(C)O)nc2)n1 (stereo unspecified) | 36.9%
55 | COC(=O)c1cccc(C2CNCCN2C)c1 (stereo unspecified) | 32.7%
56 | CCOc1ccc(NC(=O)N(CCC#N)Cc2ccccn2)cc1F | -1.95%
57 | O=C(c1ccc(F)cc1)N1C[C@@H]2CCN(c3cccnc3)C[C@@H]2C1 | 43.9%
58 | O=C(CN1CCC(c2ccccc2)C1)NC(=O)NCC(F)(F)F (stereo unspecified) | 36.65%
59 | CC1(c2ncc(CN3CCOCC3)cn2)CCCCO1 (stereo unspecified) | 18.04%
60 | Cc1cc(-c2cnc(NCc3ccncc3)nc2C(C)C)on1 | 94.1%
61 | CCOC(=O)CNc1nc(COC)nc2c1cnn2C | -4.23%
62 | CCc1nc2n(n1)CC(NCc1nc(C)ccc1O)CC2 (stereo unspecified) | -15%
63 | C=C(C)CN1CCC(NC(=O)NCCc2ccccc2OC)CC1 | 94.1%
64 | CC1=Nc2c(c(=O)[nH]n2C(C)C)C(c2ccccc2)S1 (stereo unspecified) | 7.11%
65 | COc1ccc(C)cc1C(C)NCc1cnnn1C (stereo unspecified) | 0.818%
66 | CC(C)Cc1noc(C2CCCCN2C(=O)CCc2cnn(C)c2)n1 (stereo unspecified) | 32.2%

Row | SMILES | INHIBITION
67 | O=C(c1ccncc1F)N1Cc2nc(COCC3CC3)oc2C1 | 55.7%
68 | CCOCC1CN(Cc2nccs2)Cc2nn(CC3CC3)cc21 (stereo unspecified) | 11.4%
69 | Cc1ncccc1O[C@H]1CCN(C(=O)Cc2cccs2)CC[C@@H]1O | 42.9%
70 | CCc1noc(C2CCCCN2C(=O)c2cc(C)on2)n1 (stereo unspecified) | 22.6%
71 | Cn1ccnc(Sc2cccc(C#N)c2)c1=O | 15%
72 | COc1cc(NCc2c(C)noc2C)c(C(=O)N(C)C)cc1OC | -16.1%
73 | COc1nc2ccccc2cc1C1CC(=O)Nc2n[nH]c(C3CCC3)c21 (stereo unspecified) | -1.7%
74 | OC(CN(Cc1ccccc1)Cc1ccon1)c1ccco1 (stereo unspecified) | -21%
75 | COCc1noc(-c2ccc(N3CCC[C@H]3CO)nc2)n1 | 75.7%
76 | Cc1cccc(NC(=O)[C@@H]2CCCN2Cc2nnc(C(C)C)n2C)n1 | 24.3%
77 | CC(C)CC(c1nc(-c2cnn(C)c2)no1)N1CCCCC1=O (stereo unspecified) | 38.7%
78 | CCOc1cc(CNC(=O)c2cnn(CC)c2C(F)(F)F)ccn1 | 70.4%
79 | CC(C)Cc1noc(CN(C)c2cc(N(C)C)ncn2)n1 | -8.75%
80 | c1coc(CN2CCO[C@H]3[C@H](OCC4CCCC4)CC[C@@H]32)c1 | 47.4%
81 | CN(C)C(=O)c1cccnc1SCc1ccccc1C#N | 1.61%
82 | Cc1cc(CN(CC(N)=O)CC(C)C)no1 | 7.39%
83 | Cc1ccc2c(c1)C(=O)CC1(CCN(Cc3ccccc3)CC1)O2 | -13.2%
84 | O=c1cc(N2CCNCC2)cnn1CCCn1cccn1 | 49.9%
85 | FC(F)(F)C1CCCn2c(CNCc3ccco3)nnc21 (stereo unspecified) | 45.3%
86 | CCCc1nc(C(=O)N(C)Cc2cc(CC)no2)cs1 | -59.5%
87 | CN(C)CCCN(C)c1nccc(N2CCN[C@H]3CS(=O)(=O)C[C@H]32)n1 | 59.3%
88 | Cc1nc(C)n(CC2CCCN2CCC(=O)NC2CCCC2)n1 (stereo unspecified) | -38.7%

Row | SMILES | INHIBITION
89 | CCc1cc(CN(C)C(=O)c2cc(=O)[nH]c(=O)[nH]2)on1 | -34.8%
90 | CNc1nc(C)c(C(=O)N2CCC(C(O)Cc3ccccc3)CC2)s1 (stereo unspecified) | 61.2%
91 | CCc1nc(C2CCCN2CC(=O)N2CCc3ccccc32)no1 (stereo unspecified) | 23.5%
92 | COCC(=O)N1CCC2(CC1)CCN(Cc1ccccn1)C2=O | 42.1%
93 | Cc1cnn(CC2CN(Cc3nnc(C(C)C)o3)CCO2)c1 (stereo unspecified) | 30.6%
94 | CCc1[nH]n(C)c(=N)c1-c1ccc2c(c1)OCO2 | 53.6%
95 | Cc1ccc2c(c1)CN(C(=O)c1cccs1)C(CN(C)C)CO2 (stereo unspecified) | -10.5%
96 | Cc1nc2c(c(NC(C)C)n1)CCN(C1CCOCC1)CC2 | 36.4%
97 | CC(=O)c1ccc(N2CCC(CO)(CCOc3ccccc3)CC2)nc1 | 95.1%
98 | O=C(NS(=O)(=O)c1c(Cl)cccc1Cl)c1cccc2c1OCCO2 | 12.3%
99 | CCN1CCN(CC(=O)N2CCOC(Cc3ccc(OC)cc3)C2)CC1 (stereo unspecified) | -42.1%
100 | Cc1cc(NC(=O)CCNC(C)(C)c2nc(C)c(C)s2)no1 | 53.8%
101 | O=C(NC1CCC1)[C@@H]1C[C@@H]2CCN(Cc3ccncc3)C[C@H]2O1 | 32.7%
102 | CCc1nc(C)c(-c2nccn2CC2CCCCO2)[nH]1 (stereo unspecified) | -10.2%
103 | O=C1c2ncccc2C(CCO)N1Cc1ccccc1 (stereo unspecified) | 2.55%
104 | Cc1nc(N(C)C)nc(C)c1NC(=O)c1ccco1 | -2.74%
105 | Cc1ccc(SCCN(C)C(=O)c2cn(CCN)nn2)cc1 | -122%
106 | Cn1ccc(C(=O)N2CCCC2c2cc(CO)[nH]n2)n1 (stereo unspecified) | 14.385%
